Bioassay records deposited in PubChem by National Center for Advancing Translational Sciences (NCATS).
In the library only some 8.1% were active in any assay of this set; here they are far more common.
MCF10A rereplic = inducers of DNA re-replication in MCF 10A breast cells; 350,000 compounds, 2.9% hits; MCF 10A DNA re-replication, Hoechst nuclear intensity, 48 h; Potency, µM (series often up to 46.1 µM), for inactives: at the top dose activity, positive = re-replication, hits mostly activators; further: % of control where 0% means no effect; nearly all actives have a fitted effect of over 50% in size
ELG1 repair inh = inhibitors of ELG1-dependent DNA repair in HEK293T cells; 330,000 compounds, 2.3% hits; Potency, µM (doses to about 46.1 µM), inactives show at the highest dose activity change, negative = inhibition, most hits filed as inhibitors; AID 504467; HEK293T ELG1-luciferase reporter, luminescence, 16 h; DNA damage induced by 5-fluorouridine; further: on the % scale 0 is the no-effect control and ±100 the full control effect; nearly all actives have a fitted effect of over 55% in size
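Overnight (16 hr) co-exposure of 2,000 cells/well to 5-fluorouridine and compound at 37 °C preceded detection. Luciferase was quantified via ONE-Glo luminescence; loss of signal denotes inhibition.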
KB-3-1 tox = kills parental KB-3-1 adenocarcinoma cells; AID 1347075; 400,000 compounds, 1.4% hits; Potency, µM (series often up to 46.1 µM), most hits filed as cytotoxic; KB-3-1 viability, CellTiter-Glo ATP luminescence, 72 h; further: on the % scale 0 is the no-effect control and ±100 the full control effect; nearly all actives have a fitted effect of over 60% in size
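Parental KB-3-1 viability, qHTS format: 72 h compound exposure, 37 °C; CellTiter-Glo; media-only wells and DMSO plates as controls; concentration-effect fits on corrected data.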
SW480 rereplic = DNA re-replication induction in SW480 cells; SW480 DNA re-replication, Hoechst DNA content imaging, 48 h; Potency, µM (highest dose often 46.1 µM), for inactives: at the highest dose re-replication activation, usual class: activators; 340,000 compounds, 1.8% hits; AID 624297; further: % of control where 0% means no effect; nearly all actives have a fitted effect of over 55% in size
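Compounds, transferred as 23 nL by pin tool, were incubated with cells for 48 hr; DNA content per nucleus was then quantified by Hoechst staining and fluorescence plate imaging.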
KB-V1 MDR tox = kills drug-selected multidrug resistant KB-V1 cells | KB-V1 MDR cells viability, CellTiter-Glo, 72 h | Potency, µM (top dose mostly 46.1 µM), actives largely listed as cytotoxic | 400,000 compounds, 3.4% hits; further: on the % scale 0 is the no-effect control and ±100 the full control effect; nearly all actives have a fitted effect of over 60% in size
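KB-V1 cells (P-gp-expressing MDR subline of KB-3-1) in phenol-red-free DMEM with 10% FBS were exposed to library compounds over a concentration series for 72 h at 37 degrees C. Viability read by CellTiter-Glo luminescence; concentration-effect curves fitted after normalization.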
* marks the source's active call; other numbers are inactive results; i = inactive; ? = inconclusive; nt = no result shown; ! = a repeat was not active; [ ] = dose if it differs, or a comment. The call rests on the fitted dose curve; in most records, active means well fitted curve in the direction sought with a large enough effect; inconclusive means small, poorly fitted or top-dose-only effect, or another doubt; inactive means no such curve, though single readings can be large; an effect the other way counts as inactive or inconclusive. Potency means the concentration at half of the fitted maximal effect.

SMILES	MCF10A rereplic	ELG1 repair inh	KB-3-1 tox	SW480 rereplic	KB-V1 MDR tox
COc1ccc(CN2CCc3nc(SCC(=O)Nc4cc(C)cc(C)c4)[nH]c(=O)c3C2)cc1	nt	nt	i	nt	?
COc1ccc(-c2cc(-c3nnc(COC(=O)CC4CCCC4)o3)c3ccccc3n2)cc1OC	15µM*	21µM*	i	?	i
Cc1cc(C(=O)N2CCC2(C)C(=O)O)c(C)o1 (stereo not given)	nt	nt	i	nt	i
Cc1cccc(OCC(=O)Nc2ccc(N3CCN(S(C)(=O)=O)CC3)cc2)c1C	2%	6%	i	-4%	i
Cc1cc(Cl)c(S(=O)(=O)NC2CCCC2)cc1OCC(=O)NC1CCCCC1	17%	9.2µM*	?	14%	i
Cc1cc(OCC(=O)Nc2ccc(-c3nc4cc(Cl)ccc4o3)cc2)cc(C)c1Cl	nt	nt	i	nt	i
CN(C)c1ccc(/C=N/NC(=O)COc2ccccc2)cc1	1%	?	i	0%	?
COc1ccc(N2CCN(C(c3cccs3)C(C)NS(=O)(=O)c3ccccc3)CC2)cc1 (stereo not given)	?	?	21µM*	-4%	?
COc1ccc(-c2csc(/C(C#N)=C/Nc3ccc4c(c3)OCCO4)n2)cc1	2.1µM*	?	i	2.3µM*	i
CCc1cc(=O)n2c([nH]c3ccccc32)c1C#N	?	16%	i	-2%	i
O=C(/C=C/c1cccnc1)c1cc(F)ccc1O	3%	?	i	-16%	i
CN(C)CCNc1ccc(CO)c2oc3ccc(O)cc3c(=O)c12	27%	nt	16µM*	?	i
CCCCN(C=O)c1c(CC)nc2c(OCCOc3ccccc3)cccn12	nt	nt	i	nt	i
CCOC(=O)[C@]12CCC=C1N(Cc1ccccc1)C(=O)[C@H](CC(=O)NCc1cccc(C(F)(F)F)c1)C2	nt	nt	i	nt	i
Cc1ccc(NC(=O)c2cc(-c3ccccc3)nn2-c2ccccc2)c(Br)c1	?	10%	?	0%	i
CCc1ccccc1NC(=O)CSc1nc2n[nH]c(C)c2c(=N)n1-c1cccc(OC)c1	?	?	i	18%	8.2µM*
COc1ccc2nc(NC(=O)CCc3cc(OC)c(OC)c(OC)c3)sc2c1	1%	10µM*	i	9%	21µM*
O=C(N=C1SC2CS(=O)(=O)CC2N1Cc1ccc(Cl)cc1)C1CC1 (stereo not given)	-1%	10%	i	3%	i
COC(CN(C(=O)CCl)C(C(=O)NC1CCCCC1)c1ccc(C)cc1)OC (stereo not given)	-6%	4%	?	5.8µM*	?
O=C(OC[C@@H](O)CO)c1ccccc1Nc1ccnc2cc(Cl)ccc12	1%[20.6 µM]	nt	nt	-7%[20.6 µM]	nt
CCCC(C(=O)NC1CCCC1)N(C(=O)Cn1nnc(-c2ccc(C)o2)n1)C1CCCC1 (stereo not given)	16%	?	i	?	4.1µM*
Cc1noc(C)c1S(=O)(=O)Nc1ccc2c(c1)C(=O)N([C@H](C)CO)C[C@H](C)[C@@H](CN(C)S(=O)(=O)c1ccccc1)O2	-1%	?	?	-2%	?
COC(=O)c1ccccc1OCCOCCOc1cccc2ccc(C)nc12	-4%	?	i	-7%	?
CCOC(=O)c1cc(-c2ccc(C)cc2)n(CCC(=O)NCc2ccccc2)c1C	nt	nt	i	nt	i
CC(=O)N1CCN(c2ccc(NC(=O)c3ccc(C)cc3)cc2)CC1	3%	1%	i	-5%	18µM*
SMILES	MCF10A rereplic	ELG1 repair inh	KB-3-1 tox	SW480 rereplic	KB-V1 MDR tox
Cc1ccc(C(=O)CSc2nnc(-c3ccccc3)o2)cc1	-21%	17%	i	-28%	i
Cc1cc(O)c(C(C)C)cc1NC(=O)Nc1ccc([N+](=O)[O-])cc1	-14%	nt	i	-10%	i
CC(=O)OC(C)[C@H]1CC[C@H]2[C@@H]3CC[C@H]4C[C@@H](OC(C)=O)CC[C@]4(C)C3=CC[C@]12C (stereo not given in full)	1%	4%	i	20%[9.22 µM]	i
Cc1nn(Cc2c(Cl)cccc2Cl)c(Cl)c1/C=N/NC(=O)c1cccnc1	21µM*	?	i	?	i
c1ccc(-c2csc(Nc3nc(N4CCOCC4)nc(N4CCOCC4)n3)n2)cc1	3%	5.8µM*	i	-1%	i
O=c1[nH]cnc2c1ccn2C1OC(CO)C(O)C1O (stereo not given)	2.1µM*	nt	15µM*	-1%	16µM*
Cc1cc(C)n(NC(=S)NC2CCCC2)c(=O)c1C#N	23µM*	3%	i	?	i
Cc1oc(C)c2c(=O)ccc3c(c12)OC(N)=C(C#N)C3c1ccc(F)cc1 (stereo not given)	12%	0%	i	-4%	i
COc1ccc(C(CNC(=O)c2cccc(S(=O)(=O)Nc3cccc(C)c3)c2)N2CCOCC2)cc1 (stereo not given)	14%	-1%	i	-3%	21µM*
Cc1nonc1NC(=O)CSc1nc(CCC2CCCC2)nc2ccccc12	7.3µM*	4%	i	-5%	i
COc1ccc(CCNC(=O)CN2C(=O)C(=O)N(C3CCCC3)C2=O)cc1OC	0%	14%	i	-13%	i
CCN(CCNC(=O)C1CCN(Cc2nc(-c3ccc(Cl)cc3)oc2C)CC1)c1ccccc1	?	16µM*	i	?	7.3µM*
O=C(N/N=C\c1cccc(Cl)c1)c1n[nH]c2c1CCCC2	?	?	i	-8%	i
Cn1cnc2nc(Cl)nc(Cl)c21	7.3µM*	nt	3.3µM*	1.3µM*	3.7µM*
O=c1[nH]c2cc3c(cc2cc1CN(Cc1cccnc1)C(=S)NCc1ccco1)OCCO3	9%	9.2µM*	i	-2%	i
COc1cc(/C=C/C(=O)OCC(=O)NCc2ccco2)ccc1O	?	-9%	23µM*	23%	?
Brc1cccc(CNCC2CCCO2)c1 (stereo not given)	?	-4%	i	1%	i
COc1cccc(C(c2c(C)[nH]n(-c3ccccc3)c2=O)c2c(C)[nH]n(-c3ccccc3)c2=O)c1OC	6.5µM*	18%	i	1%	i
O=C(NCc1cccnc1)C(=O)NCC(c1ccco1)N1CCOCC1 (stereo not given)	9%	15%	i	13%	i
O=C(CSc1nc2ccccc2s1)N/N=C/c1ccc(C(=O)O)cc1	-1%	16%	i	-3%	?
O=C(COC(=O)c1ccccc1C(=O)c1ccc(Cl)c([N+](=O)[O-])c1)NC1CCCCCC1	2.6µM*	?	?	3.7µM*	i
